In the library only some 10% were active in any assay of this set; here they are far more common.
HEK293 tox – Cytotoxic Profiling in HEK 293 Cell Line of Diverse Libraries Using Quantitative High-Throughput Screening; Potency, µM (top dose mostly 115 µM), hits mostly inhibitors; 6.6% of 94,000 active; HEK 293 viability, ATP luminescence (CellTiter-Glo), 48-72 h; further: nearly all actives have a fitted effect of over 60% in size
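ATP-coupled CellTiter-Glo luminescence served as viability read-out, recorded 10 min after reagent addition at room temperature. HEK 293 cells, 250 cells/well, had been incubated with pintool-transferred compound for 48 or 72 hr at 37 degree Celsius.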
FLuc inh – Firefly luciferase inhibition profiling of diverse chemical library using quantitative high-throughput screening. Luciferin 4-monooxygenase (Photinus pyralis), P08659. purified P. pyralis luciferase, luminescence, biochemical. Potency, µM (highest dose often 115 µM), usual class: inhibitors. 2.5% of 76,000 active; further: nearly all actives have a fitted effect of over 65% in size
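Inhibitors were tested against purified firefly luciferase in a biochemical, low-substrate format (both substrates at 10uM) and luminescence measured with a CCD imager.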
NPR1 antag – Natriuretic polypeptide receptor (hNpr1) antagonism - Primary qHTS | Atrial natriuretic peptide receptor 1 (Homo sapiens), P16066 | HEK293 hNpr1 GloSensor cGMP, ANP-stimulated luminescence | Potency, µM (titrated, usually from 46.3 µM), hits mostly inhibitors | 1.6% of 76,000 active | AID 1347048, 2019; calls by dose curve; further: nearly all actives have a fitted effect of over 60% in size
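Compound pre-incubated 30 min at room temperature on GloSensor-loaded HEK293 cells stably carrying hNpr1 and the pGS-40F cGMP biosensor. Stimulation uses hNppA at 0.1 nM final; luminescence is taken at baseline and 20 min post-agonist.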
NIH3T3 tox – Cytotoxic Profiling in NIH 3T3 Cell Line of Diverse Libraries Using Quantitative High-Throughput Screening; Potency, µM (top dose mostly 96.7 µM), most hits filed as inhibitors; AID 1345082, 2018; NIH 3T3 viability, CellTiter-Glo ATP luminescence, 48-72 h; 4.3% of 94,000 active; further: nearly all actives have a fitted effect of over 55% in size
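Cells were seeded at 400 per well, treated with pin-transferred compound, and kept 48 or 72 hr at 37 °C before CellTiter-Glo addition and luminescence imaging of cellular ATP.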
GPT2 inhibitor – Primary qHTS assay for inhibitors of Glutamate pyruvate transaminase 2 (GPT2); 0.25% of 100,000 active; Recombinant GPT2, coupled pyruvate oxidase/HRP Amplex Red fluorescence; Potency, µM (highest dose often 57.7 µM), hits mostly inhibitors; Alanine aminotransferase 2 (Homo sapiens), Q8TD30; AID 1671188, 2021; further: nearly all actives have a fitted effect of over 60% in size
Target sequence (Q8TD30 whole entry, looked up): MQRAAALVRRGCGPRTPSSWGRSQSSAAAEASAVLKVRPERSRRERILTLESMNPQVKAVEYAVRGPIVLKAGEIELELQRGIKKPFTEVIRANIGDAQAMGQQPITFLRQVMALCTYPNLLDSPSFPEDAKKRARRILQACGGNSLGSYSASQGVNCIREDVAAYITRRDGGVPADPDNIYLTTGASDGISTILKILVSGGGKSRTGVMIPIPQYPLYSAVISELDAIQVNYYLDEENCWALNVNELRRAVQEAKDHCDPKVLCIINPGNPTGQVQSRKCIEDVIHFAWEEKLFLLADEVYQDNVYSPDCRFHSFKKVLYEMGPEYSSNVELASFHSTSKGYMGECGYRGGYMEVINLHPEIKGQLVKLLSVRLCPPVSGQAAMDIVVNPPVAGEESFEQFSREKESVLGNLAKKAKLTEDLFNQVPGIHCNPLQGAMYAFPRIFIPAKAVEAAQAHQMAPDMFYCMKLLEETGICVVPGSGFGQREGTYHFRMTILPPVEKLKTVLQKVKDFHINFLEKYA
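Inhibition is scored from Amplex Red fluorescence generated when pyruvate oxidase and HRP act on pyruvate released by GPT2. Reactions contain 10ng/uL enzyme, 250uM a-KG and 2mM L-alanine and run 30 min at room temperature.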
NPR1 antag cnf – Natriuretic polypeptide receptor (hNpr1) antagonism - Confirmation. Potency, µM (titrated, usually from 57.6 µM), usual class: inhibitors. HEK293 hNpr1 cGMP GloSensor luminescence, ANP-stimulated. 76% of 1,400 active. shares compounds with NPR1 antag; calls by dose curve; further: nearly all actives have a fitted effect of over 70% in size
Npr2 selectivity – Natriuretic polypeptide receptor (hNpr2) antagonism - Subtype selectivity assay; shares compounds with NPR1 antag; HEK293 hNpr2 GloSensor cGMP luminescence, CNP-stimulated; Potency, µM (top dose mostly 57.6 µM), actives largely listed as inhibitors; 67% of 1,400 active; AID 1347046, 2019; calls by dose curve; further: nearly all actives have a fitted effect of over 70% in size
FLuc inh counter – Natriuretic polypeptide receptor (hNpr1) antagonism - Confirmation firefly luciferase (FLuc) inhibition counterscreen. shares compounds with NPR1 antag. purified FLuc enzyme, luminescence, Km substrate. Potency, µM (highest dose often 57.6 µM), usual class: inhibitors. 0.7% of 1,400 active. AID 1347047, 2019
GloSensor ctrl – Natriuretic polypeptide receptor (hNpr1) antagonism - Counterscreen GloSensor control cell line | shares compounds with NPR1 antag | HEK293 GloSensor cGMP, SNP-stimulated, luminescence | Potency, µM (titrated, usually from 57.6 µM), actives largely listed as inhibitors | 69% of 1,400 active; calls by dose curve; further: nearly all actives have a fitted effect of over 70% in size
Hits are given with their value. Unless noted, the call rests on the fitted dose curve; in most records, active means well fitted curve in the direction sought with a large enough effect; inconclusive means small, poorly fitted or top-dose-only effect, or another doubt; inactive means no such curve, though single readings can be large; an effect the other way counts as inactive or inconclusive.

COc1ccc(-c2noc([C@@H]3C[C@H](NS(=O)(=O)c4ccc5ccccc5c4)CN3C)n2)cc1 was read as HEK293 tox inconclusive, FLuc inh inactive, NPR1 antag 20µM, NIH3T3 tox inconclusive, GPT2 inhibitor inactive, NPR1 antag cnf 24µM, Npr2 selectivity 24µM, FLuc inh counter inconclusive and GloSensor ctrl 19µM.
`COc1ccc(CN2CCC3(CC(c4ccc(OC)cc4)=NO3)C2)cc1` (centres undefined) gave HEK293 tox inconclusive, FLuc inh inactive, NPR1 antag inconclusive, NIH3T3 tox inconclusive and GPT2 inhibitor inactive.
COc1ccccc1CC(=O)N1CCC(Cc2nc(-c3ccc(F)cc3)no2)CC1 was read as HEK293 tox inconclusive, FLuc inh inactive, NPR1 antag 1.3µM, NIH3T3 tox inconclusive, GPT2 inhibitor inactive, NPR1 antag cnf 2.4µM, Npr2 selectivity 2.4µM, FLuc inh counter inactive and GloSensor ctrl 1.9µM.
Screening N=c1nc(N2CCCCC2)cc(N)n1O returned GPT2 inhibitor inactive.
Screening COCc1ccc2c(c1)c(OC(C)(C)C(=O)NC(C)C)nn2Cc1cccc(OC)c1 returned HEK293 tox inconclusive, FLuc inh inactive, NPR1 antag inactive, NIH3T3 tox inconclusive and GPT2 inhibitor inactive.
For O=C(Nc1ccc(F)cc1)c1cc2n(n1)CC(c1ccc3c(c1)OCO3)OC2 (centres undefined) the results were HEK293 tox inconclusive, FLuc inh inactive, NPR1 antag 12.6µM, NIH3T3 tox inconclusive, GPT2 inhibitor inactive, NPR1 antag cnf 21.7µM, Npr2 selectivity 34.3µM, FLuc inh counter inactive and GloSensor ctrl inconclusive.
`CC1=C[C@@H](CN2CCC(CO)CC2)[C@H](C(C)C)C[C@H]1Cc1nnc(-c2ccncc2)o1` gave HEK293 tox inactive, FLuc inh inactive, NPR1 antag inactive, NIH3T3 tox inactive and GPT2 inhibitor inactive.
For O=C(c1ccc(Cl)nc1)N1CCCC(C(=O)N2CCC(N3CCOC3=O)CC2)C1 (centres undefined) the results were HEK293 tox inactive, NIH3T3 tox inactive and GPT2 inhibitor inactive.
Screening Cc1ccccc1-c1cnc2[nH]cc(CC(=O)NC(C)C)c2c1 returned HEK293 tox inconclusive, FLuc inh inactive, NPR1 antag 28µM, NIH3T3 tox inconclusive, GPT2 inhibitor inactive, NPR1 antag cnf 31µM, Npr2 selectivity 31µM, FLuc inh counter inactive and GloSensor ctrl 35µM.
`Cc1cc(CNC(=O)c2cc(C(C)C)nn2C)c2[nH]c(C)c(C)c2c1` gave HEK293 tox 40µM, FLuc inh inactive, NPR1 antag 7.1µM, NIH3T3 tox inconclusive, GPT2 inhibitor inactive, NPR1 antag cnf 6.9µM, Npr2 selectivity 6.9µM, FLuc inh counter inactive and GloSensor ctrl 4.8µM.
`COc1ccc2ccc(OCc3nc(C(=O)N(C)Cc4cc(C)no4)co3)cc2c1` gave HEK293 tox inconclusive, FLuc inh inactive, NPR1 antag inconclusive, NIH3T3 tox inconclusive, GPT2 inhibitor inactive, NPR1 antag cnf 31µM, Npr2 selectivity inconclusive, FLuc inh counter inactive and GloSensor ctrl inconclusive.
Screening O=C(C1CCN(Cc2ccccc2-c2cccnc2)CC1)N1CCCCC1 returned HEK293 tox inconclusive, NIH3T3 tox inconclusive and GPT2 inhibitor inactive.
COc1cccc(-c2cn3cc(C(=O)NCc4ccc(Cl)cc4)nc3s2)c1 was read as HEK293 tox inconclusive, NIH3T3 tox inconclusive and GPT2 inhibitor inactive.
For COc1ccc(-c2cn3c(n2)CO[C@@H](CNS(=O)(=O)c2ccc(C)cc2)C3)cc1 the results were HEK293 tox inactive, FLuc inh inactive, NPR1 antag 28µM, NIH3T3 tox inactive, GPT2 inhibitor inactive, NPR1 antag cnf 31µM, Npr2 selectivity 31µM, FLuc inh counter inconclusive and GloSensor ctrl 28µM.
For CN(C)c1ccc(C(=O)N2CCCC(COc3ccccc3C(=O)N3CCCCC3)C2)cc1 (centres undefined) the results were HEK293 tox inconclusive, FLuc inh inactive, NPR1 antag inactive, NIH3T3 tox inactive and GPT2 inhibitor inactive.
Cc1ccc(-n2nc(C)c([C@H]3C=C[C@@H](OC(=O)Nc4cccc(F)c4)C3)c2C)cc1Cl was read as HEK293 tox inconclusive, FLuc inh inactive, NPR1 antag inactive, NIH3T3 tox inconclusive and GPT2 inhibitor inconclusive.
For N#Cc1cccc(CN2CCOC[C@H]2c2ncc(-c3ccc(Cl)s3)[nH]2)c1 the results were HEK293 tox inconclusive, FLuc inh inactive, NPR1 antag 28µM, NIH3T3 tox inconclusive, GPT2 inhibitor inconclusive, NPR1 antag cnf 40µM, Npr2 selectivity inconclusive, FLuc inh counter inactive and GloSensor ctrl inconclusive.
`Cc1cccc2c1nc1n2[C@@H](CNCc2ccc(S(C)(=O)=O)cc2)COC1` gave HEK293 tox inconclusive, FLuc inh inactive, NPR1 antag 25µM, NIH3T3 tox inconclusive, GPT2 inhibitor inactive, NPR1 antag cnf 31µM, Npr2 selectivity 35µM, FLuc inh counter inactive and GloSensor ctrl 22µM.
